# RORg inh: blocks mouse ROR gamma transcriptional activity; P51450; Drosophila S2 Gal4-RORgamma UAS-luciferase reporter, 20 h; Potency, µM (highest dose often 53.6 µM), inactives show at the highest dose activity change, negative = inhibition, most hits filed as inhibitors; 310,000 compounds, 5.4% hits; further: on the % scale 0 is the no-effect control and ±100 the full control effect; nearly all actives have a fitted effect of over 60% in size
# Target sequence (P51450 whole entry, looked up, the tested form may be a part): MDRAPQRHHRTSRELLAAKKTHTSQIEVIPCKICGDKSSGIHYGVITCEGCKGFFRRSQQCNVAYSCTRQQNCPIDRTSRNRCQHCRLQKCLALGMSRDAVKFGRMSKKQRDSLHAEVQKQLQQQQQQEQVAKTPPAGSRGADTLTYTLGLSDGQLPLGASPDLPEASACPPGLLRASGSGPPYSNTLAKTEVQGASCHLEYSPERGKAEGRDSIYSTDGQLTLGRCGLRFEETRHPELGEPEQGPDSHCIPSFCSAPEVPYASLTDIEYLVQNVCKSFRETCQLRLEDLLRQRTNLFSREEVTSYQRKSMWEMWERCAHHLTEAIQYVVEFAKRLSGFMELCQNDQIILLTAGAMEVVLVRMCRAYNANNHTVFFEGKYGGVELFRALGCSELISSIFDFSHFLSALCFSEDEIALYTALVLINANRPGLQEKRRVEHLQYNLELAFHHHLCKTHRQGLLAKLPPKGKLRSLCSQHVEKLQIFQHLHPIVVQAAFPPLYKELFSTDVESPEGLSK
#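 Read-out: Photinus luciferase luminescence; inhibitors lower reporter signal. Insect Schneider cells with Gal4-ROR gamma fusion under metallothionein promoter, UAS reporter; 700 uM final copper sulfate induction, 20 hr, ambient temperature.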
# Chronic BCR inh: inhibitors of chronic active B-cell receptor signaling. ABC-DLBCL IkBa-CBG/CBR reporter, luminescence ratio, 4 h. Potency, µM (highest dose often 46.1 µM), inactives show top-dose activity change, negative = inhibition, actives largely listed as inhibitors. AID 493014. 340,000 compounds, 0.05% hits; active means well fitted inhibition curve with a large enough effect in the signal ratio, with a control signal flat, not every such curve was filed as active; inconclusive means small, poorly fitted or top-dose-only effect, or effect the other way, or a change in a side signal; the % refers to the signal ratio;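 further: plate controls were basal doxycycline-induced cells for no effect and cells given 10 µM MG132 for full effect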
#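 Concentration-response series (up to 46 uM) were applied to TMD8 dual-reporter cells for 4 h at 37C with doxycycline. Green/red ratio, after filter-overlap correction, defined %Activity; red signal alone was normalised to basal cells and zero luminescence.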
# Mito fusion yeast: mitochondrial division inhibition or fusion activation | S. cerevisiae fusion-defective mutant growth rescue, CellTiterGlo 48 h | Potency, µM (top dose mostly 46.1 µM), for inactives: at the highest dose growth rescue (activation), hits mostly activators | 320,000 compounds, 0.23% hits | AID 485298; further: % of control where 0% means no effect; nearly all actives have a fitted effect of over 45% in size
#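 Growth-rescue viability read-out: after 48 h at the non-permissive 37C in glycerol/ethanol YPEG, yeast mitochondrial fusion mutants are measured by CellTiterGlo luminescence; compounds (23 nl pinned per well) restoring growth score as division inhibitors or fusion activators.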
# uPA surface inh: inhibitors of cell surface uPA generation; cell surface uPA generation assay, qHTS; Potency, µM (highest dose often 38.3 µM), without a hit: at the highest dose activity change, negative = inhibition, most hits filed as inhibitors; 330,000 compounds, 0.31% hits; active means well fitted inhibition curve with a large enough effect; inconclusive means small, poorly fitted or top-dose-only effect; inactive means no such curve, though single readings can be large or run the other way; tested in mouse RAW 264.7 cells; further: on the % scale 0 is the no-effect control and ±100 the full control effect; nearly all actives have a fitted effect of over 55% in size
# VP16 counter: Gal4-VP16 reporter inhibition counter-screen; Drosophila S2 Gal4-VP16 UAS-luciferase, luminescence, 20 h; Potency, µM (doses to about 53.6 µM), inactives show at the top dose activity, negative = inhibition, hits mostly inhibitors; 310,000 compounds, 3.5% hits;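 further: Gal4-VP16 expression switched on by copper sulfate through the metallothionein promoter; on the % scale 0 is the no-effect control and ±100 the full control effect; nearly all actives have a fitted effect of over 50% in size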
# Integrin act MD: integrin-mediated muscular dystrophy alleviation activation; alpha7betagal myoblasts, beta-gal FDG fluorescence, 48 h; Potency, µM (doses to about 38.3 µM), without a hit: at the highest dose activation, actives largely listed as activators; 350,000 compounds, 0.064% hits;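 further: 100% = response of the positive control SU9516; nearly all actives have a fitted effect of over 60% in size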
#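 alpha7betagal+/- myoblasts (passage 13, 250/well) treated 48 h at 37C with compounds at 1:260 dilution of DMSO stock. Lysed, then beta-galactosidase activity read as FDG fluorescence (ex 480/em 540) after 30 min, with pre-read for autofluorescence.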
# The depositor's hits bear a star; ? = inconclusive; · = not tested or not shown; [ ] = another dose, or the depositor's remark. Rows were chosen to be rich in hits. Some 5.5% of all compounds tested hit in one or more screens of this group. Unless noted, the call rests on the fitted dose curve; in most records, active means well fitted curve in the direction sought with a large enough effect; inconclusive means small, poorly fitted or top-dose-only effect, or another doubt; inactive means no such curve, though single readings can be large; an effect the other way counts as inactive or inconclusive. Potency means the concentration at half of the fitted maximal effect.
SMILES,RORg inh,Chronic BCR inh,Mito fusion yeast,uPA surface inh,VP16 counter,Integrin act MD
CCOc1ccc(-c2c(C(=O)N/N=C/c3ccc(C)s3)nnn2-c2nonc2N)cc1,2.2µM*,23%,-1%,3%,2.8µM*,-1%
Cc1ccc(N2C(=O)N(CC(=O)Nc3ccccc3C(F)(F)F)C(=O)C2C)cc1 (stereo unspecified),·,1%,-3%,-1%,·,0%
CC(=O)N[C@H]1CSSC[C@@H](C(=O)N2CCC[C@H]2C(=O)N2CCC[C@H]2C(=O)N[C@@H](CCCCN)C(=O)N[C@@H](CC(=O)O)C(N)=O)NC(=O)CNC(=O)[C@H](Cc2c[nH]c3ccccc23)NC(=O)[C@H](CCCNC(=N)N)NC(=O)[C@@H](Cc2ccc(Cl)c(Cl)c2)NC(=O)[C@H](Cc2cnc[nH]2)NC(=O)[C@H](CCC(=O)O)NC1=O,8%,·,·,·,-4%,·
C/C(=N\NC(=O)c1ccccc1)c1ccccc1F,-32%,?,-2%,3%,-19%,?
C=CCn1c(CCC(O)COCCC)n[nH]c1=S (stereo unspecified),-19%,1%,-8%,2%,3%,4%
CC1(C)Cc2c(cnn2-c2ccc(F)cc2)C(NC(=O)CCN2CCCC2=O)C1 (stereo unspecified),43%,1%,2%,-10%,?,6%
COc1ccc(-n2c(Cn3nnc4ccccc43)n[nH]c2=S)cc1,-40%,3%,1%,10%,0%,14%
Cc1ccc2nc(C3CCCN3Cc3nc(CCC(C)C)no3)[nH]c2c1 (stereo unspecified),7.1µM*,-3%,0%,-3%,20µM*,-16%
CCSc1cc(C)nc2c(-c3ccccc3)c(C)nn12,0%,?,4%,·,19%,-12%
CCc1ccc(NC(=S)Nc2cccc(OC)c2)cc1,7.9µM*,2%,-9%,2%,?,10%
O=C(CS(=O)(=O)c1ccc(Cl)cc1)NCc1ccccc1,11%,0%,-5%,0%,-3%,26%
COc1cccc(/C=N/NC(=O)CNC(=O)C2COc3ccccc3O2)c1O (stereo unspecified),0.35µM*,6%,-4%,?,0.45µM*,-36%
CCCCNC(=S)Nc1cc(S(=O)(=O)N2CCCCC2)ccc1C,5.6µM*,-3%,0%,2%,10µM*,-19%
Cc1nnc(C)n1/N=C/c1cc2ccccc2nc1Cl,-11%,?,2%,-7%,5%,0%
CCCNC(=S)N1CCN(C(c2ccccc2)c2ccccc2)CC1,11µM*,0%,?,1%,18µM*,0%
CC1(C)C(=O)NC(=O)N1Cc1ccccc1,·,?,-4%,4%,·,10%
CCC(=O)Nc1ccc(NC(=S)NC(=O)/C=C/c2ccco2)cc1,-15%,-11%,-7%,-6%,7%,-24%
COc1ccccc1NC(=S)NC(=O)C1CC1,13µM*,?,-5%,-6%,?,10%
Cc1ccc(C(=O)CC(=O)c2cc(Cl)ccc2O)cc1,?,?,7%,·,10µM*,-44%
Fc1ccc(-c2nnc(NC3=NCCCCC3)o2)cc1,2.8µM*,?,-2%,-10%,?,2%
O=C(Nc1ccc(S(=O)(=O)N2CCCC2)cc1)C1CCCN1C(=O)c1cccs1 (stereo unspecified),1%,1%,-3%,-1%,-8%,-21%
CCN(CC)c1ccc(S(=O)(=O)N2CCOCC2)cc1NC(=O)Cn1nc(C)c([N+](=O)[O-])c1C,·,4%,-2%,1%,·,?
Cc1ccc(-c2csc3nc(CN(C)Cc4ccccc4)[nH]c(=O)c23)cc1,1.3µM*,?,20%,-3%,6.3µM*,19%
COc1cc(C(c2c(C)[nH][nH]c2=O)c2c(C)[nH][nH]c2=O)ccc1OCc1ccc([N+](=O)[O-])cc1,6.3µM*,?,0%,-2%,?,0%
COc1ccc(C(=O)NC(=S)NNC(=O)c2ccc(NC(=O)C(C)C)cc2)cc1,?,?,0%,-2%,16µM*,-13%
SMILES,RORg inh,Chronic BCR inh,Mito fusion yeast,uPA surface inh,VP16 counter,Integrin act MD
Cc1ccc(S(=O)(=O)N(Cc2ccccc2F)C(=O)N2CCN(C)CC2)cc1,·,3%,-2%,2%,·,7%
C=CCOC(=O)C1=C[C@H](c2coc3ccccc3c2=O)[C@@H](CCCO)[C@H](OCC)O1,7%,?,-1%,-5%,6%,-7%
C=CCN1c2ccccc2[C@]23C[C@@H](C(=O)OC)N(C(=O)c4cc(C)oc4C)C2=NC(C(=O)OC)=C(C(=O)OC)[C@H]13,21%,?,33%,5.6µM*,-2%,-30%
CN(C)NC(=S)Nc1ccc2nc(-c3ccccn3)c(-c3ccccn3)nc2c1,13µM*,-1%,2%,1%,16µM*,-15%
CCNc1nc(CN2CCCCC2)nc2scc(-c3ccccc3)c12,16µM*,0%,-23%,-8%,?,-49%
CCc1ccc(S(=O)(=O)/N=C2\C=CC(=O)c3ccccc32)cc1,?,-1%,10%,·,?,·
O=C(/C=C/c1ccccc1)N1CCCC1CO (stereo unspecified),3%[10 µM],·,·,·,-4%[10 µM],·
O=S(=O)(NNc1ccc(Cl)nn1)c1ccc(F)cc1,14µM*,-2%,-6%,6%,?,-29%
COc1ccc(CSc2nc3ccccc3c(=O)n2CCCN2CCOCC2)cc1F,-10%,0%,-2%,-5%,3%,-32%
CC12CCC(C(S(=O)(=O)Nc3ccccc3)C1=O)C2(C)C (stereo unspecified),·,·,·,-1%,·,7%
Cc1nc2c3ccccc3nc(SCC(=O)c3ccc(Cl)cc3)n2n1,?,6%,0%,-4%,?,-7%
NS(=O)(=O)c1ccc(CNC(=S)Nc2ccc(F)c(Cl)c2)cc1,42%,-21%,0%,4%,?,12%
C[C@]12CC[C@H]3c4ccc(O)cc4CC[C@@H]3[C@H]1CC[C@@H]2OC(=O)CCC1CCCC1,-8%[10 µM],·,·,·,?,·
O=C(N/N=C1/C[C@@H](O)[C@@H](O)[C@@H]2[C@H]3C(=O)N(c4ccc(F)cc4F)C(=O)[C@@H]3CC[C@H]12)OCc1ccccc1,0%[10 µM],·,·,·,-4%[10 µM],·
COC(=O)CC1Oc2cc3oc4c(c3cc2O1)C(=O)CC(C)(C)C4 (stereo unspecified),5µM*,·,·,·,?,·
COc1cccc(-c2c(C(=O)N/N=C/c3ccc(C)s3)nnn2-c2nonc2N)c1,2.5µM*,4%,-14%,2%,5.6µM*,6%
O=C(COC(=O)/C=C/c1cccc(F)c1)NC(=O)NC1CCCC1,·,-11%,·,5%,·,-24%
COc1ccc(-c2csc(C)n2)cc1Br,29%,?,-2%,-2%,0%,-7%
CCOc1ccc(-c2nnc(NC(=O)Cc3cc(OC)c(OC)c(OC)c3)o2)cc1,11µM*,4%,-2%,5%,?,-8%
O=C(Sc1cccc2cccnc12)c1ccc(F)cc1,1.1µM*,?,?,·,4.5µM*,·

# High-throughput results (PubChem)
